This passage reports inhibition results from PubChem BioAssay AID1578 (Sanford-Burnham Center for Chemical Genomics, 2009).

What is called inhibition is the relative decrease from the control value, in per cent.

Screen size: about 290,000 compounds; about 3,000 (1%) were called active. Rule as the data show it: active = inhibition mostly above about 36% (no sharp cut-off); inactive = mostly below about 34%. The sample as a whole holds a higher share of actives than the screen did.

A short description of this experiment: inhibition of NOD1-driven NF-kB reporter – cell-based, luminescence, uHTS, primary screen (AID 1578).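 Also: HEK-293T reporter cells stimulated with the NOD1 agonist gamma-tri-DAP.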 Particulars: NOD1-driven NF-kB luciferase reporter cells, at 4 µM, stronger effect = higher value. For orientation: Reporter assays use an easily measured gene product as a stand-in for the process of interest.
With `CCOC(=O)CSc1nnc(Cn2c(=O)sc3ccccc32)n1-c1ccccc1C`, the inhibition is 5.4% (inactive).
For `Cc1ccsc1C1C(C#N)=C(N)OC2=C1C(=O)CCC2` (centres undefined) the value was -6.1% (inactive).
`Cc1nn(CC(=O)N2CCN(C)CC2)c(=O)c2c1sc1ccccc12`: the inhibition is -7.7% (inactive).
For the compound `Cc1ccccc1-n1c(C)cc(/C=N/Nc2ccc([N+](=O)[O-])cn2)c1C`, the inhibition is -119% (inactive).
For `CCN1CCN(c2ncnc3sc(C)c(-c4ccccc4)c23)CC1` the value was -8.6% (inactive); for `CCn1cc(C(=O)O)c(=O)c2cc(F)c(N3CCN(C(=S)NC(=O)c4ccccc4Br)CC3)cc21`, -0.8% (inactive); for `C=CCN(CC=C)C(=O)c1cccc(OC2CCN(S(=O)(=O)N(C)C)CC2)c1`, 8.4% (inactive).
The value for `O=C(NCc1cccnc1)c1ccc(-c2cc(Cl)ccc2Cl)o1` was 42.3% (inactive); that for `N#CC(C#N)=C1C=CC=CN1/C(=C\c1ccco1)C(=O)c1ccc(Br)cc1` was -10.9% (inactive).
The value for `Cc1ccc(C2=NN(C(=O)CCC(=O)O)C(c3cccs3)C2)cc1` (centres undefined) was -4.3% (inactive); that for `COc1ccc(Sc2ccc(/C=C3\C(=O)NN(c4ccccc4)C3=O)o2)cc1` was -2.5% (inactive).
For `CCOc1ccc2nc(SCC(=O)c3ccc(O)cc3O)sc2c1`, the inhibition is 51.8% (active).
The value for `CCOc1ncccc1C(=O)Nc1cccc(-c2nnc3n2CCCCC3)c1` was -22.1% (inactive).
For `CCOc1cc2[nH]c(=O)n(CCCN3CCCC3=O)c(=O)c2cc1OCC` the value was 0.4% (inactive).
For `CC1CCc2nc3ccccc3c(C(=O)OCC(=O)N(C)C3CCS(=O)(=O)C3)c2C1` (centres undefined), the inhibition is -19.9% (inactive).
Consider `Cc1cc(NC(=O)OC2CCCCC2)ccc1[N+](=O)[O-]`, for which the inhibition was -54.1% (inactive).
Turning to `C=CCn1c(C)cc(C2=NNC(=Nc3ccc(C)cc3)SC2)c1C`, the inhibition was -66.7% (inactive).
Take `CCCCC(=O)N/N=C/c1ccc(Sc2cccc3cccnc23)o1`: the inhibition was -12.8% (inactive).
With `COc1ccc(OC)c(N/C=C/C(=O)c2ccccc2)c1`, the inhibition was 62.5% (active).
For `O=C(Nc1nnc(C(F)(F)F)s1)c1c(F)cccc1F` the value was 2% (inactive); for `CCOc1ccccc1NC(=O)C(C)CC` (centres undefined), -23.5% (inactive).
With `Cn1c(-c2ccccc2)cnc1SCC(=O)N1CCCCC1`, the inhibition was 32% (active).
For `CN(C)C(=O)CN1CCN(c2nc3nonc3nc2N2CCCCC2)CC1` the value was -28.9% (inactive); for `O=C(NC(=S)Nc1cccc2cccnc12)c1ccccc1`, -2.9% (inactive); for `COc1cc(OC)cc(C(=O)NC2CC(C)(C)NC(C)(C)C2)c1`, 83% (active).
For `COc1ccc(CCNC(=O)C(C)OC(=O)c2ccco2)cc1OC` (centres undefined) the value was -19.4% (inactive).
Regarding `O=C(c1ccccc1)N1CCN2C(=O)c3ccccc3C12c1ccc(Cl)cc1` (centres undefined), the inhibition was -44.9% (inactive).
As to `CCCCN1CN(S(=O)(=O)c2ccc(OC)cc2)c2nc3ccccc3nc21`, the inhibition is -13.8% (inactive).
The value for `Cc1ccc(C)c(OCC(=O)Nc2cccc(S(=O)(=O)NC3=NCCCCC3)c2)c1` was -2.9% (inactive).
As for `C=C(C(=O)O)C1CCC2(C)CCCC(C)(O)C2C1` (centres undefined), the inhibition was -0.6% (inactive).
On to `COc1cc2c(cc1OC)CN(C(=O)CSc1nc(C)cc(C)c1C#N)CC2`, for which the inhibition is 54.2% (active).
For `COc1ccc(C2CC(c3cccs3)=NN2S(C)(=O)=O)cc1` (centres undefined) the value was -18% (inactive); for `COc1cccc(/C=C/c2n[nH]c(=O)c(C#N)c2C)c1`, -7.2% (inactive).
The value for `CN(NS(=O)(=O)c1ccc(Br)cc1)c1nc(C(F)(F)F)nc2ccccc12` was 31.4% (active); that for `CN(C)CCCN(Cc1cc2cc3c(cc2[nH]c1=O)OCO3)C(=S)Nc1ccccc1` was -23.7% (inactive).
For `CCN1/C(=C2\SC(=S)N(Cc3ccccc3)C2=O)Sc2ccccc21` the value was 4.6% (inactive).
Regarding `CN(C)S(=O)(=O)Oc1ccccc1C(=O)Nc1cccc(C(F)(F)F)c1`, the inhibition is -19.2% (inactive).
`O=C(Nc1ccc(Cl)c(Cl)c1)Nc1nnc(-c2ccncc2)s1`: the inhibition was -26.4% (inactive).
As to `CCOC(=O)C1(Cc2ccccc2)CCN(Cc2ccc(C)s2)CC1`, the inhibition was -14.9% (inactive).
Consider `O=C(NC1CCCN(Cc2ccc(Cl)cc2)C1)c1c(F)cccc1F` (centres undefined), for which the inhibition was -4.9% (inactive).
For the compound `C[n+]1c2n(c3ccccc31)N=C(c1ccc(-c3ccccc3)cc1)CS2`, the inhibition is 43.5% (inactive).
For `c1ccc(Cc2nnc3sc(C4COc5ccccc5O4)nn23)cc1` (centres undefined) the value was 107% (active).
On to `Nc1ccc(S(=O)(=O)Nc2nccc(/C=C/c3ccc([N+](=O)[O-])cc3)n2)cc1`, for which the inhibition was 14% (inactive).
In the case of `O=C(COc1ccc(Br)cc1)NCCCn1ccnc1`, the inhibition was 62.4% (active).
The value for `Cc1cc(=O)[nH]c(N=N/C(=N/Nc2ccc(O)cc2)c2ccccc2)n1` was 105% (active); that for `Cc1ccc(C)c(Sc2ccc(NC(=O)CCl)cc2)c1` was 19.3% (inactive).
`O=C(O)CCCn1cc(NC(=O)c2c(F)cccc2F)cn1`: the inhibition is -50.2% (inactive).
On to `N#C/C(=C/c1ccc(Sc2nc3ccccc3[nH]2)o1)c1cccc(Br)c1`, for which the inhibition is 3.1% (inactive).
For `CC(=O)COc1cc2c(-c3cc4ccccc4o3)cc(=O)oc2cc1C`, the inhibition was 40.5% (inactive).
For `CC(C)(C)c1ccc(N/N=C(\C#N)S(=O)(=O)C(C)(C)C)cc1` the value was 41% (active); for `O=C(Nc1cccnc1)c1ccc(COc2ccccc2Br)cc1`, -8.4% (inactive); for `CCCCn1c(NC(=O)CC)c(C#N)c2nc3ccccc3nc21`, -7.1% (inactive).
On to `CC1(c2ccccc2)CC(C)(C)N(C(=O)c2cc([N+](=O)[O-])cc([N+](=O)[O-])c2)c2ccccc21` (centres undefined), for which the inhibition is -2.3% (inactive).
With `CSCCC(NC(=O)c1ccccc1)C(=O)Nc1ccc(C)cc1` (centres undefined), the inhibition is 1.6% (inactive).
With `CN1C(CC(=O)Nc2ccc(Cl)cc2Cl)c2ccccc2CC1(C)C` (centres undefined), the inhibition is 2.4% (inactive).
For `Cc1ccccc1NC(=O)CC1SCCNC1=O` (centres undefined) the value was 11.3% (inactive); for `COC(=O)c1cc(C)ccc1OCc1ccc([N+](=O)[O-])cc1`, -8.7% (inactive); for `COc1ccc(-c2c3c(nc4sc5c(=O)[nH]c(C)nc5c24)CCC3)cc1`, -23.6% (inactive).
For `CS(=O)(=O)N(CC(=O)NCC1CCCO1)c1cccc([N+](=O)[O-])c1` (centres undefined) the value was -15% (inactive).
